# Test results published in the supplement of paper PMC13094657.
# Counter-ions that a name gives are not always drawn. ± gives the standard deviation of the averaged measurements.
# Columns and labels:
# MDA-MB-231 [1] = experiment: cell viability relative to vehicle unstimulated control (fraction); higher = more viable cells; conditions: pre-treatment time: 18 h then 24 h IFNg/TNF
# MDA-MB-231 [2] = experiment: kynurenine production, fold change vs DMSO IFNg/TNF control; higher = more kynurenine produced (less inhibition); conditions: pre-treatment time: 18 h then 24 h IFNg/TNF
# In short: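 In 96-well plates, MDA-MB-231 cells (7 × 10^4/well) were given 24 h to settle, pre-treated for 18 h with each natural product in 0.1% DMSO, and stimulated for 24 h with IFNγ (1 U/ml) and TNF (6.25 ng/ml) at 37°C. Supernatants were processed with trichloroacetic acid and p-dimethylaminobenzaldehyde and read at 492 nm against 0–100 μM standards. In the first screening round, kynurenine production, as fold change over same-plate cytokine-stimulated vehicle wells, was averaged over duplicate plates.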
# 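For cell viability relative to vehicle unstimulated control in this document: viability of the cells left after supernatant collection, read with Deep Blue dye added for 4 h, as absorbance at 570 nm minus 600 nm.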
SMILES,cell viability (MDA-MB-231 [1]),kynurenine production (MDA-MB-231 [2])
"C=C(C)C1CC=C(C)[C@@H](O)C1 (single isomer, unassigned; (-)) [(-)-carveol (mixed)] (compound dose: 10 uM)",0.985 ± 0.086,1.02 ± 0.019
C[C@@H]1O[C@@H](O[C@H]2[C@H](O[C@H]3[C@H](O[C@H]4CC[C@]5(C)[C@H]6CC=C7[C@@H]8CC(C)(C)CC[C@]8(C(=O)O)CC[C@@]7(C)[C@]6(C)CC[C@H]5C4(C)C)OC[C@H](O)[C@@H]3O)O[C@H](CO)[C@@H](O)[C@@H]2O)[C@H](O)[C@H](O)[C@H]1O [Raddeanin A] (compound dose: 10 uM),0.0234 ± 0.033,0.116 ± 0.011
C[C@H]1[C@H](C)CC[C@]2(C(=O)O)CC[C@]3(C)C(=CC[C@@H]4[C@@]5(C)CC[C@H](O)C(C)(C)[C@@H]5CC[C@]43C)[C@H]12 [Ursolic acid] (compound dose: 10 uM),0.973 ± 0.015,0.891 ± 0.21
C[C@H](CC[C@@H](O[C@@H]1O[C@H](CO)[C@@H](O)[C@H](O)[C@H]1O)C(C)(C)O)[C@H]1CC[C@@]2(C)[C@@H]3CC=C4[C@@H](CC[C@H](O)C4(C)C)[C@]3(C)[C@H](O)C[C@]12C [Mogroside I A1] (compound dose: 10 uM),0.881 ± 0.068,0.921 ± 0.21
CC1(C)CCC[C@](C)([C@H]2CC[C@]3(C)[C@@H]2[C@H](O)C[C@@H]2[C@@]4(C)CC[C@H](O)C(C)(C)[C@@H]4[C@@H](O)C[C@]23C)O1 [Panaxatriol] (compound dose: 10 uM),0.926 ± 0.025,0.846 ± 0.073
CC(=O)OC/C1=C/[C@H]2[C@@H](OC(=O)/C=C/c3ccccc3)[C@@H](C)C[C@]2(OC(C)=O)C(=O)/C(C)=C/[C@@H]2[C@H](CC1)C2(C)C [Euphorbia factor L7a] (compound dose: 10 uM),1.086 ± 0.0038,0.948 ± 0.035
CC1(C)[C@@H](O)CC[C@]2(C)[C@H]3C(=O)C=C4[C@H]5C[C@@](C)(C(=O)O)CC[C@]5(C)CC[C@@]4(C)[C@]3(C)CC[C@@H]12 [18α-Glycyrrhetinic acid] (compound dose: 10 uM),1.06 ± 0.11,0.943 ± 0.14
C=C(C)[C@@H]1CC[C@]2(C(=O)O)CC[C@]3(C)[C@H](CC[C@@H]4[C@@]5(C)CC[C@H](O[C@@H]6OC[C@H](O)[C@H](O)[C@H]6O[C@@H]6O[C@@H](C)[C@H](O)[C@@H](O)[C@H]6O)[C@@](C)(CO)[C@@H]5CC[C@]43C)[C@@H]12 [Pulchinenoside A] (compound dose: 10 uM),1.04 ± 0.051,0.878 ± 0.057
COC(=O)[C@H]1[C@H]2C[C@@H]3c4[nH]c5cc(OC)ccc5c4CCN3C[C@H]2C[C@@H](OC(=O)c2cc(OC)c(OC)c(OC)c2)[C@@H]1OC [Reserpine] (compound dose: 10 uM),0.954 ± 0.028,1.02 ± 0.067
CC1(C)[C@@H](O[C@H]2O[C@H](C(=O)O)[C@@H](O)[C@H](O)[C@H]2O[C@@H]2O[C@H](C(=O)O)[C@@H](O)[C@H](O)[C@H]2O)CC[C@]2(C)[C@H]3C(=O)C=C4[C@@H]5C[C@@](C)(C(=O)O)CC[C@]5(C)CC[C@@]4(C)[C@]3(C)CC[C@@H]12 [Ammonium glycyrrhizinate] (compound dose: 10 uM),0.952 ± 0.033,0.801 ± 0.2
CC(/C=C/C=C(\C)C(=O)O)=C\C=C\C=C(C)\C=C\C=C(/C)C(=O)O [Transcrocetin meglumine salt] (compound dose: 10 uM),1.02 ± 0.038,0.737 ± 0.064
CSC(=O)OCC1=C[C@@H]2OC(=O)C3=CO[C@@H](O[C@@H]4O[C@H](CO)[C@@H](O)[C@H](O)[C@H]4O)[C@H]1[C@@H]32 [Paederoside] (compound dose: 10 uM),1.14 ± 0.027,0.937 ± 0.11
CC(=O)O[C@]12CCC(C)=CC[C@]13CC[C@H]2[C@@](C)(/C=C/C=C(\C)C(=O)O)OC3=O [Pseudolaric Acid  A] (compound dose: 10 uM),0.834 ± 0.11,0.449 ± 0.12
CC(=O)OCC1=CO[C@@H](OC(=O)CC(C)C)[C@H]2C1=C[C@H](OC(=O)CC(C)C)[C@]21CO1 [Valepotriate] (compound dose: 10 uM),0.185 ± 0.028,0.321 ± 0.04
CC(=O)O[C@@H]1C[C@@]23C[C@@]24CC[C@H](O[C@@H]2OC[C@@H](O)[C@H](O)[C@H]2O)C(C)(C)[C@@H]4CC[C@H]3[C@]2(C)C[C@@H]3O[C@]4(C[C@@H](C)[C@@H]3[C@@]12C)OC[C@@]1(C)O[C@@H]41 [26-Deoxyactein] (compound dose: 10 uM),0.9809 ± 0.0077,0.911 ± 0.22
C[C@@H]1O[C@@H](O[C@H]2[C@H](OC(=O)[C@]34CCC(C)(C)C[C@H]3C3=CC[C@@H]5[C@@]6(C)C[C@H](O)[C@H](O[C@@H]7O[C@H](CO)[C@@H](O)[C@H](O)[C@H]7O)[C@](C)(CO)[C@@H]6CC[C@@]5(C)[C@]3(C)CC4)O[C@H](CO)[C@@H](O[C@@H]3OC[C@@H](O)[C@H](O)[C@H]3O)[C@@H]2O[C@@H]2OC[C@](O)(CO)[C@H]2O)[C@H](O)[C@H](O)[C@H]1O [Polygalasaponin V] (compound dose: 10 uM),0.992 ± 0.027,0.803 ± 0.068
CC(C)=CCC[C@](C)(O[C@@H]1O[C@H](CO)[C@@H](O)[C@H](O)[C@H]1O)[C@H]1CC[C@]2(C)[C@@H]1[C@H](O)C[C@@H]1[C@@]3(C)CC[C@H](O[C@@H]4O[C@H](CO)[C@@H](O)[C@H](O)[C@H]4O[C@@H]4O[C@H](CO)[C@@H](O)[C@H](O)[C@H]4O)C(C)(C)[C@@H]3CC[C@]12C [Ginsenoside Rd] (compound dose: 10 uM),1 ± 0.022,0.778 ± 0.17

SMILES,cell viability (MDA-MB-231 [1]),kynurenine production (MDA-MB-231 [2])
C[C@H]1[C@@H](O)O[C@@H]2O[C@@]3(C)CC[C@H]4[C@H](C)CC[C@@H]1[C@@]24OO3 [Dihydroartemisinin] (compound dose: 10 uM),0.978 ± 0.069,0.688 ± 0.12
CC(=O)OCc1cocc2c(C=O)ccc1-2 [Baldrinal] (compound dose: 10 uM),1.006 ± 0.006,0.785 ± 0.064
C[C@H]1O[C@@H](Oc2c(-c3cc(O)c(O)c(O)c3)oc3cc(O)cc(O)c3c2=O)[C@@H](O)[C@@H](O)[C@@H]1O [Myricitrin] (compound dose: 10 uM),0.988 ± 0.021,0.694 ± 0.16
C=C(C)C(=O)O[C@H]1CC2=C[C@@H](C/C(C)=C/[C@H]3OC(=O)C(=C)[C@H]13)OC2=O [Deoxyelephantopin] (compound dose: 10 uM),0.768 ± 0.041,0.117 ± 0.06
CC1(C)CC[C@]2(C(=O)O)CC[C@]3(C)C(=CC[C@@H]4[C@@]5(C)CC[C@H](O)C(C)(C)[C@@H]5CC[C@]43C)[C@@H]2C1 [Oleanolic Acid] (compound dose: 10 uM),0.984 ± 0.035,0.778 ± 0.07
C/C1=C\[C@H]2C(=O)[C@@H](C)C[C@]2(O)C(=O)/C(C)=C/[C@@H]2[C@H](CC1)C2(C)C [jolkinol C] (compound dose: 10 uM),1.07 ± 0.041,0.868 ± 0.087
CC1(C)CCC[C@](C)([C@H]2CC[C@]3(C)[C@@H]2[C@H](O)C[C@@H]2[C@@]4(C)CC[C@H](O)C(C)(C)[C@@H]4CC[C@]23C)O1 [Panaxadiol] (compound dose: 10 uM),1.04 ± 0.013,0.719 ± 0.088
CC1=C2[C@@H](OC1=O)[C@H](O)[C@]13[C@H]4C[C@@H](C(C)(C)C)[C@]15[C@@H](OC(=O)[C@@H]5O)O[C@@]23C(=O)O4 [Ginkgolide K] (compound dose: 10 uM),0.996 ± 0.15,0.988 ± 0.29
C=C1C[C@]23C[C@@]1(O)CC[C@H]2[C@@]12C=C[C@H](O)[C@@](C)(C(=O)O1)[C@H]2[C@@H]3C(=O)O [Gibberellic acid] (compound dose: 10 uM),0.951 ± 0.013,0.799 ± 0.11
"CCCCC/C=C\C=C\C(=O)O[C@H]1C(C)=C[C@]23C(=O)[C@@H](C=C(CO)[C@@H](O)[C@]12O)[C@H]1[C@@H](C[C@H]3C)C1(C)C [3-O-(2'E,4'ZDecadienoyl) ingenol] (compound dose: 10 uM)",1 ± 0.09,1.022 ± 0.0084
CCCCCCCCCCCCCC(=O)O[C@@]12[C@H](O)[C@@H](C)[C@@]3(O)[C@@H](C=C(CO)C[C@]4(O)C(=O)C(C)=C[C@@H]34)[C@H]1C2(C)C [Phorbol 13-myristate] (compound dose: 10 uM),1.03 ± 0.065,0.635 ± 0.081
O[C@H]1[C@H]2c3cc4c(cc3CN3CCC(=C[C@@H]1O)[C@H]23)OCO4 [Lycorine chloride] (compound dose: 10 uM),0.582 ± 0.056,0.184 ± 0.072
C[C@@H]1C(=O)O[C@H]2C[C@@]34[C@H]5C[C@@H](C(C)(C)C)[C@]36[C@@H](OC(=O)[C@@H]6O)O[C@@]4(C(=O)O5)[C@]21O [Ginkgolide A] (compound dose: 10 uM),1.03 ± 0.13,1.2 ± 0.084
CC1(C)CC[C@]2(C(=O)O)[C@H](O)C[C@]3(C)C(=CC[C@@H]4[C@@]5(C)CC[C@H](O)C(C)(C)[C@@H]5CC[C@]43C)[C@H]2C1 [Echinocystic acid] (compound dose: 10 uM),1.03 ± 0.014,0.787 ± 0.065
CC1=CCC2CC1C2(C)C (stereo not drawn) [(+)-α-pinene] (compound dose: 10 uM),0.9918 ± 0.0024,0.97 ± 0.036
CC1(C)CCC2(CO)C(=C3C=CC4C5(C)CCC(OC6OC(COC7OC(CO)C(O)C(O)C7O)C(OC7OC(CO)C(O)C(O)C7O)C(O)C6O)CC5C(C)(CO)CC4(C)C3(C)CC2O)C1 (stereo not drawn) [Clinodiside A] (compound dose: 10 uM),0.918 ± 0.029,1.03 ± 0.2
C/C=C(/C)C(=O)O[C@H]1[C@H](OC(C)=O)[C@]2(CO)[C@H](O)C[C@]3(C)C(=CC[C@@H]4[C@@]5(C)CC[C@H](O[C@@H]6O[C@H](C(=O)O)[C@@H](O[C@@H]7O[C@H](CO)[C@@H](O)[C@H](O)[C@H]7O)[C@H](O)[C@H]6O[C@@H]6O[C@H](CO)[C@@H](O)[C@H](O)[C@H]6O)[C@](C)(CO)[C@@H]5CC[C@]43C)[C@@H]2CC1(C)C [Escin IB] (compound dose: 10 uM),0.915 ± 0.022,0.801 ± 0.012
